Publication PMC12136788
Residue numbers refer to the chain shown, from its start. Whole data set: some 5,800 sequences, median “enrichment r” near 0.68, cut for the highest 2% near 11. Only a selection was taken, and the highest values are over-represented in it overall.

T1: UNK ZnF1-6 (called full-length) (human, UniProt Q9C0B0 30-357)
T1 sequence: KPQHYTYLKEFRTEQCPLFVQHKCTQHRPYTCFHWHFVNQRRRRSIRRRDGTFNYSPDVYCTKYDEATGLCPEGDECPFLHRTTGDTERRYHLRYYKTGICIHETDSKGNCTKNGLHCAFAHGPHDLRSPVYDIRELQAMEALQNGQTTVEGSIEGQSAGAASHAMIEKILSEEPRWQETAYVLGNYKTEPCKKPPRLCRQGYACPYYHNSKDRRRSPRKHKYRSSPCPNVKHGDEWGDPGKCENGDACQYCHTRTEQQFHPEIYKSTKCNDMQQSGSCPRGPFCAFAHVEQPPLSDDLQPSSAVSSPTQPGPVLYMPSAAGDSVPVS

B1: chr3:107805913:107806014:+|3pUTR|ENSG00000114439|msi1_unk|FALSE|overlapping (ssRNA)
RNA: GGGAGUUCUACAGUCCGACGAUCUACAUGGAGAUUUAAGUUUAAGAUGGUUUAUAUAAUAGGUUAUACCUACAUUUAUAUUGUAGAAUAAAUAUUAAAAAGCCUGUUCCAGAGACUCCCAAGCAGCCUGGGCAGGCAGAUGUACAACAGAGGAUUGAGCAUCA
B2: chr8:144773268:144774605:-|CDS|ENSG00000196378|control|control|control (ssRNA)
RNA: GGGAGUUCUACAGUCCGACGAUCCACCAGAGGAUUCACACUGGGGAGAAACCCUACAAGUGUGGGGAGUGUGGGAAGCACUUUAGCGCCUACUCUUCCCUGAUUUAUCACCAGAGAAUCCACACCGGAGAGAAACCCUAUAAACAACAGAGGAUUGAGCAUCA
B3: chr7:123692404:123692516:-|CDS|ENSG00000106299|unk|total|mutant (ssRNA)
RNA: GGGAGUUCUACAGUCCGACGAUCCCUGCCUUCUGAUGGGGACCAUCAGGUUCCAACUACUGCAGGAAACAAAGCAGCUCUUUCCGAUCAAAUCCGAGAGGGUGCUCAGCUAAAAAAAGUGGAGCAGAACAGUCGGCCAGUGUCCAACAGAGGAUUGAGCAUCA
B4: chr2:32377587:32377702:+|CDS|ENSG00000115760|unk|FALSE|unique (ssRNA)
RNA: GGGAGUUCUACAGUCCGACGAUCGGUGAAAUGUCAGUAUAUCUCUGCUGUGGAUAAAGUUAUAUUUGUGGAUGAUUAUGCAGUAGGGUGUAGGAAGGACCUUAAUGGAAUCUUGUUGUUAGACACUGCUCUGCAAACUCCAGUCAACAGAGGAUUGAGCAUCA
B5: chr15:69268886:69268987:+|CDS|ENSG00000138604|unk|total|mutant (ssRNA)
RNA: GGGAGUUCUACAGUCCGACGAUCGGAGUUAAAGCUGUGUUUAUGAAUAAACAUGACUGGUAUGAAGAAUAUCCAACCACACCCCGCUCUUUUGUUUUAAAUGGCUUUAUGUAUUCUUUAAUUGGGCUGUAUGACUUAAAAGAACAACAGAGGAUUGAGCAUCA
B6: ENSG00000107863:be:win_3351|CDS|ENSG00000107863|bound_else_gene|NA|bound_elsewhere_windowed (ssRNA)
RNA: GGGAGUUCUACAGUCCGACGAUCAAAAGACAAAGGCACAUGGAGAAAAGGCAUUCCAAGUAUCAUGAGAAAGACAUUUGAGAAAAAGCCAACUGCUACAGGAACUUUCGGCGUCCGACUAGAUGACUGCCCACCAGCUCAUACCAACAGAGGAUUGAGCAUCA
B7: ENSG00000172071:stop:overlap|stop_codon|ENSG00000172071|stop_codon|NA|stop_codon (ssRNA)
RNA: GGGAGUUCUACAGUCCGACGAUCCAUCGGGAACAAAACAUUCAAGACAGUCCAACAACUCCCAUAGCCCUUUGCCAAGCAAUUAGCCUUAAGUUGUGCUAGCAACCCUAAUAGGUGAUGCAGAUAAUAGCCUACUUCUUAGAACAACAGAGGAUUGAGCAUCA
B8: chr1:150220393:150220494:-|3pUTR|ENSG00000143401|msi1_unk|total|mutant (ssRNA)
RNA: GGGAGUUCUACAGUCCGACGAUCAUUGUAUGCCGAGAAAAAUUUUCAUUGACUCCCAUUGUGGAAUUCCCCCGCAAUUUAUUCCGACUUAAUUUUUUAAAUUCAAGCUUACUGUAUCCGUCAUUUUCCGCCCAUAAUUAAAACCAACAGAGGAUUGAGCAUCA
B9: chr2:167954955:167954998:-|3pUTR|ENSG00000198648|msi1_unk|FALSE|overlapping (ssRNA)
RNA: GGGAGUUCUACAGUCCGACGAUCGUUGUAUUUAGAAAUUAAUAUACUUAUAAAAUUAAGAUUUAUUAGCCAAACUUGAAUUCUAGUUUUAAAACUGACUGUGAAUUUUAUUUUUCAUAUAUUUAUGCAUUACACACCUUAGCUCAACAGAGGAUUGAGCAUCA
B10: chr1:150220393:150220494:-|3pUTR|ENSG00000143401|msi1_unk|FALSE|overlapping (ssRNA)
RNA: B8 RNA with C32U, C33A, C71U, C72A, C83U, C84A, C117U, C118A, C127U, C128A
B11: chr5:75599425:75599511:+|3pUTR|ENSG00000122008|msi1_unk|total|mutant (ssRNA)
RNA: GGGAGUUCUACAGUCCGACGAUCGAACCGCUUAAUUAAGAACUCACAGACUUUGACAAAGUGGUAACCCGACUUUUAAUUACCCGAUUCUUCAAAUCCGGCUUAAUGCCUGCCCGCAUGCCAAUCCAAUCCCAUGACUGAUGUCAACAGAGGAUUGAGCAUCA
B12: chr10:92030311:92030412:+|3pUTR|ENSG00000095564|unk|FALSE|unique (ssRNA)
RNA: GGGAGUUCUACAGUCCGACGAUCAUAUAAGAUUGAAACUGUAAAAUAUAUGCAACUGUGUGUUAUUUGUAGGAAAUGGUCACUAGAAAGAGCAAAAGAUUAUUCAGGUAUACAGGUUUUUUUUCAUUGUUUAGGAUUUUAACUCAACAGAGGAUUGAGCAUCA
B13: chr2:167954955:167954998:-|3pUTR|ENSG00000198648|msi1_unk|total|mutant (ssRNA)
RNA: B9 RNA with U32C, A33C, U66C, A67C, U83C, A84C, U139C, A140C
B14: chr4:140550230:140550341:+|CDS|ENSG00000179387|unk|FALSE|unique (ssRNA)
RNA: GGGAGUUCUACAGUCCGACGAUCGAAUUUGACAAGUUUUGGUUUGAAGAAGAACCAGAAAGCAUUAUGUAUUUCAAUUUGUAUAGAGAGAAGUUUCAUGAAAAGAUUAAAGGACUUUUACUGGAUUGUAAUGUAGCACUUACUCAACAGAGGAUUGAGCAUCA
B15: chrX:85861749:85861850:-|3pUTR|ENSG00000188419|msi1|FALSE|unique (ssRNA)
RNA: GGGAGUUCUACAGUCCGACGAUCCUAAUUUAAAAUUUCAGAAAAUGCUAUUAAAGAAUUUUGAUUCAAGUAUUUAAACUGUUUAGUUAUGCAUGCUUCUUAUUAACCGAAAAUGAUAAUACCAUUUAGUUUAGUGAUCAGUAUCAACAGAGGAUUGAGCAUCA
B16: chr1:235448940:235449205:-|3pUTR|ENSG00000162885|unk|FALSE|unique (ssRNA)
RNA: GGGAGUUCUACAGUCCGACGAUCAAUAGAGAAUUCCAUUAAAACUAGUCUUAUGACAGAUAUUAACUGUGUUCAGAUUUUAUUAGGCUAGCUAGUUUCUUUCUAUUUAAUAUUUAAAUCUUAUCAUGAAAUGCAGUGAUGAGCCAACAGAGGAUUGAGCAUCA
B17: chr5:75599425:75599511:+|3pUTR|ENSG00000122008|msi1_unk|FALSE|overlapping (ssRNA)
RNA: B11 RNA with C27U, C28A, C68U, C69A, C83U, C84A, C97U, C98A, C113U, C114A
B18: chr1:235448940:235449205:-|3pUTR|ENSG00000162885|unk|total|mutant (ssRNA)
RNA: B16 RNA with U26C, A27C, U45C, A46C, U83C, A84C, U88C, A89C, U92C, A93C

These binders were tested against T1, UNK ZnF1-6 (called full-length) (assay: nsRBNS (natural sequence RNA bind-n-seq); RBNS binding buffer (assumed for nsRBNS): 25 mM Tris pH 7.5, 150 mM KCl, 3 mM MgCl2, 0.01% Triton X-100, 500 ug/ml BSA, 20 U/ml SUPERase-In, 4 C; UNK is unkempt and MSI1 is Musashi-1; names of the RNAs are library labels; protein concentration not given here; high values mean tight binding).

Row | Binder | binding signal [enrichment R]
1 | B1 | 1.89
2 | B2 | 0.587
3 | B3 | 0.493
4 | B4 | 0.488
5 | B5 | 0.547
6 | B6 | 0.507
7 | B7 | 1.57
8 | B8 | 2.56
9 | B9 | 15.2
10 | B10 | 228
11 | B11 | 0.537
12 | B12 | 3.36
13 | B13 | 3.43
14 | B14 | 0.651
15 | B15 | 2.27
16 | B16 | 35.6
17 | B17 | 38.5
18 | B18 | 2.39
